Laboratory results published in PubChem BioAssay (NCI).
About 83,000 compounds went through this panel and 20% of them were active in at least one assay; those are over-represented in the sample as a whole.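 Cell lines were cultured in 96-well plates, exposed to a single compound concentration, and assessed for percent growth 48 hours later.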 The source made the active and inactive calls. Rule for the calls: active = growth percent below 10; inactive = the rest.

Key:
Test in all cases: NCI-60 one-dose screen, 48 h (100 = growth as untreated, 0 = no growth, -100 = all killed)
Conditions in all cases: 10 µM unless noted
SK-MEL-2 melanoma = test system: SK-MEL-2 melanoma
EKVX NSCLC = test system: EKVX NSCLC
SN12C renal = test system: SN12C renal
UO-31 renal = test system: UO-31 renal
TK-10 renal = test system: TK-10 renal
ACHN renal = test system: ACHN renal
CAKI-1 renal = test system: CAKI-1 renal
A498 renal = test system: A498 renal
CCRF-CEM leukemia = test system: CCRF-CEM leukemia
MOLT-4 leukemia = test system: MOLT-4 leukemia
SR leukemia = test system: SR leukemia
RPMI-8226 leukemia = test system: RPMI-8226 leukemia
OVCAR-8 ovarian = test system: OVCAR-8 ovarian
OVCAR-5 ovarian = test system: OVCAR-5 ovarian
OVCAR-4 ovarian = test system: OVCAR-4 ovarian
SK-OV-3 ovarian = test system: SK-OV-3 ovarian
IGROV1 ovarian = test system: IGROV1 ovarian
OVCAR-3 ovarian = test system: OVCAR-3 ovarian
HS 578T breast = test system: HS 578T breast
NCI/ADR-RES ovarian = test system: NCI/ADR-RES ovarian

Measured: growth

COCCOC(=O)C1=C(C)NC(=S)NC1c1ccc2c(c1)OCO2 (stereo not given)
inactive: SK-MEL-2 melanoma 93% | EKVX NSCLC 105% | SN12C renal 104% | UO-31 renal 87.8% | TK-10 renal 104% | ACHN renal 106% | CAKI-1 renal 99.8% | A498 renal 96.1% | CCRF-CEM leukemia 104% | MOLT-4 leukemia 96.9% | SR leukemia 95.5% | RPMI-8226 leukemia 105% | OVCAR-8 ovarian 102% | OVCAR-5 ovarian 109% | OVCAR-4 ovarian 103% | SK-OV-3 ovarian 103% | IGROV1 ovarian 105% | OVCAR-3 ovarian 111% | HS 578T breast 104% | NCI/ADR-RES ovarian 103%

O=C(NCc1cccc(C(F)(F)F)c1)[C@H](CCC(=O)N1CCN(C2CCCCC2)CC1)N1C(=O)[C@@H](N2C(=O)OC[C@@H]2c2ccccc2)[C@H]1/C(Cl)=C/c1ccccc1
inactive: SK-MEL-2 melanoma 34.8% | EKVX NSCLC 53.8% | SN12C renal 37.1% | UO-31 renal 27.5% | TK-10 renal 40.8% | ACHN renal 58.4% | CAKI-1 renal 62.4% | A498 renal 46.9% | CCRF-CEM leukemia 33.9% | MOLT-4 leukemia 21.4% | RPMI-8226 leukemia 14.1% | OVCAR-8 ovarian 64.3% | OVCAR-5 ovarian 87% | OVCAR-4 ovarian 51.6% | SK-OV-3 ovarian 56% | IGROV1 ovarian 36.8% | OVCAR-3 ovarian 47.6% | HS 578T breast 50% | NCI/ADR-RES ovarian 35.7%
active: SR leukemia -36.3%

O=C1C2CC=CCC2C(=O)N1CNc1ccc(Cl)cc1 (stereo not given)
inactive: SK-MEL-2 melanoma 94.2% | EKVX NSCLC 88.6% | SN12C renal 90.8% | UO-31 renal 47% | TK-10 renal 107% | ACHN renal 88.8% | CAKI-1 renal 90.2% | A498 renal 96.5% | CCRF-CEM leukemia 120% | MOLT-4 leukemia 101% | SR leukemia 126% | RPMI-8226 leukemia 116% | OVCAR-8 ovarian 110% | OVCAR-5 ovarian 87.6% | OVCAR-4 ovarian 112% | SK-OV-3 ovarian 101% | IGROV1 ovarian 74.6% | OVCAR-3 ovarian 107% | HS 578T breast 79.3% | NCI/ADR-RES ovarian 95.2%

COc1ccc(/C=C/C(=O)c2ccc(NC(=O)c3cc4cc5ccccc5nc4s3)cc2)cc1OC
inactive: SK-MEL-2 melanoma 103% | EKVX NSCLC 94.6% | SN12C renal 98.1% | UO-31 renal 88.5% | TK-10 renal 126% | ACHN renal 102% | CAKI-1 renal 98% | A498 renal 83.1% | CCRF-CEM leukemia 104% | MOLT-4 leukemia 114% | SR leukemia 98.6% | RPMI-8226 leukemia 99.4% | OVCAR-8 ovarian 111% | OVCAR-5 ovarian 96.8% | OVCAR-4 ovarian 97.1% | SK-OV-3 ovarian 106% | IGROV1 ovarian 81.8% | OVCAR-3 ovarian 95.5% | HS 578T breast 107% | NCI/ADR-RES ovarian 105%

CNc1nc(C)c(-c2nc(Nc3cccc(S(N)(=O)=O)c3)ncc2F)s1
active: SK-MEL-2 melanoma -50.9% | EKVX NSCLC 4.38% | SN12C renal -17.2% | UO-31 renal 1.38% | TK-10 renal -2.07% | ACHN renal 2.7% | A498 renal -38.8% | CCRF-CEM leukemia -2.73% | MOLT-4 leukemia -26.9% | SR leukemia -18.5% | RPMI-8226 leukemia 2.6% | OVCAR-8 ovarian 8.76% | OVCAR-5 ovarian 3.14% | SK-OV-3 ovarian 8.56% | IGROV1 ovarian 4.94% | HS 578T breast 3.64% | NCI/ADR-RES ovarian 5.57%
inactive: CAKI-1 renal 14.8% | OVCAR-4 ovarian 29.2% | OVCAR-3 ovarian 10.2%

Clc1ccc(-c2nnc(COc3ccccc3Cl)o2)cc1
inactive: SK-MEL-2 melanoma 99.1% | EKVX NSCLC 86.9% | SN12C renal 97.8% | UO-31 renal 77.5% | TK-10 renal 69.9% | ACHN renal 22.7% | CAKI-1 renal 84.3% | A498 renal 98.7% | CCRF-CEM leukemia 92% | MOLT-4 leukemia 90.5% | SR leukemia 83.3% | RPMI-8226 leukemia 88.7% | OVCAR-8 ovarian 76.6% | OVCAR-5 ovarian 83.1% | OVCAR-4 ovarian 39.8% | SK-OV-3 ovarian 95.7% | IGROV1 ovarian 83.6% | OVCAR-3 ovarian 81.6% | HS 578T breast 62% | NCI/ADR-RES ovarian 66.8%

O=c1cc(-c2ccccc2)[nH]c2ccccc12
active: IGROV1 ovarian -7.72% | OVCAR-3 ovarian -37.8% | NCI/ADR-RES ovarian -2.1%
inactive: SK-MEL-2 melanoma 55.8% | EKVX NSCLC 50.5% | SN12C renal 91.6% | UO-31 renal 46.6% | TK-10 renal 11.4% | ACHN renal 48.8% | CAKI-1 renal 47.4% | A498 renal 47.6% | CCRF-CEM leukemia 15.2% | MOLT-4 leukemia 32% | SR leukemia 22.8% | RPMI-8226 leukemia 22.4% | OVCAR-8 ovarian 35% | OVCAR-5 ovarian 50.6% | OVCAR-4 ovarian 64.5% | SK-OV-3 ovarian 37.5% | HS 578T breast 25.9%

O=[N+]([O-])c1cccc(-c2nc3sccn3c2-c2ccnc(NCCCNS(=O)(=O)c3cccc(F)c3)n2)c1
inactive: EKVX NSCLC 19.1% | SN12C renal 18.7% | TK-10 renal 52.9% | CAKI-1 renal 10% | A498 renal 33.7% | SR leukemia 13.2% | OVCAR-5 ovarian 66.2% | SK-OV-3 ovarian 44.6% | HS 578T breast 31.2%
active: SK-MEL-2 melanoma -29.2% | UO-31 renal -11.6% | ACHN renal 6.36% | CCRF-CEM leukemia 3.04% | MOLT-4 leukemia -34.4% | RPMI-8226 leukemia -32.5% | OVCAR-8 ovarian -5.3% | OVCAR-4 ovarian -12.2% | IGROV1 ovarian 3.18% | OVCAR-3 ovarian -2.65% | NCI/ADR-RES ovarian -20.8%
